Bioassay records (PubChem)
FH mod – Identification of activators of human fumarate hydratase by quantitative high-throughput screening. Fumarate hydratase, mitochondrial (Homo sapiens), P07954. FH coupled MDH/diaphorase resazurin fluorescence, 15 min. Potency, µM (highest dose often 79.9 µM), usual class: inhibitors. actives 0.22% (n = 54,000). AID 1347055, 2019; further: the screen sought activators but most active calls are inhibition curves; nearly all actives have a fitted effect of over 45% in size
p53null 39C kill – kills p53 null cells at the nonpermissive temperature. Potency, µM (top dose mostly 46.1 µM), actives largely listed as cytotoxic. actives 0.97% (n = 55,000). AID 904. H1299 p53-null (neo) cells, 39C, ATPlite viability, 24 h; further: nearly all actives have a fitted effect of over 50% in size
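ATP-luminescence viability readout (ATPlite, 20 min RT) after 24 hr compound treatment at 39C of H1299-neo or H1299-p53A138V cells; titration up to 46 uM; normalized to DMSO and 100 uM tamoxifen; Hill-fit AC50.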
p53null 32C tox – kills p53 null cells at the permissive temperature; H1299-neo p53 null cells, ATP luminescence, 24 h, 32C; Potency, µM (top dose mostly 46.1 µM), most hits filed as cytotoxic; actives 0.62% (n = 55,000); AID 903; further: nearly all actives have a fitted effect of over 55% in size
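Cytotoxicity: H1299-neo (no p53), 32C, 24 h treatment. Concentrations up to 46 uM. Readout cellular ATP, luminescence. Normalization to DMSO basal and tamoxifen 100 uM maximal kill.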
DRV1 agonist – activates human resolvin D1 receptor GPR32 | CHO-K1 GPR32 beta-arrestin PathHunter luminescence, 90 min; zero percent set by DMSO-only wells | activation, % at 76.9 µM | actives 2.5% (n = 48,000) | AID 1346428;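 active means activation of at least 60% and not above a set upper limit, about 1 call in 100 departs from these limits; inconclusive means activation of 40% to 60%, or above that upper limit; inactive means activation under 40%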
Target sequence (O75388 whole entry, looked up): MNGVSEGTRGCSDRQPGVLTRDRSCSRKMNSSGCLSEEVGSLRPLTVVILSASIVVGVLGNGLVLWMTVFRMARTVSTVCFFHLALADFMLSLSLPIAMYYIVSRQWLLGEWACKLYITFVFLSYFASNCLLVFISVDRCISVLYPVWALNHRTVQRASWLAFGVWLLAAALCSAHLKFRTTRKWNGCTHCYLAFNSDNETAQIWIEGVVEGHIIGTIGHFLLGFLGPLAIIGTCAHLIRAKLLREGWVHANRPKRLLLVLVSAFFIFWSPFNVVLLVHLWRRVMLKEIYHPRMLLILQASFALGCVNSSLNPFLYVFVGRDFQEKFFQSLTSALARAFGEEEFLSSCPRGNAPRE
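CHO-K1 cells stably expressing ProLink-tagged GPR32 and Enzyme Activator-tagged beta-arrestin were seeded at 2,500 cells/well overnight, exposed to compounds for 90 min at 37 °C, then read by beta-Gal complementation chemiluminescence after 1 h detection reagent.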
Of the large screens only hits and unclear results are named; the others gave an inactive call; ! = not active in a repeat. An excerpt weighted towards active compounds, which were near 2.9% of everything screened. Unless noted, the call rests on the fitted dose curve; in most records, active means well fitted curve in the direction sought with a large enough effect; inconclusive means small, poorly fitted or top-dose-only effect, or another doubt; inactive means no such curve, though single readings can be large; an effect the other way counts as inactive or inconclusive.

CCOc1ccc(-c2ncnn2-c2sc3c(c2C#N)CCCCC3)cc1	DRV1 agonist 102
CN(Cc1ccc(C(C)(C)C)cc1)Cc1cccc2ccccc12	DRV1 agonist 68 (no result: p53null 39C kill, p53null 32C tox)
Cc1ccc(C(C)(C)C)c(OCC(=O)NCCc2nc3ccccc3[nH]2)c1	DRV1 agonist 61.3
Cc1cccc(C(=O)Nc2ccc(-c3nc4ccccc4s3)cc2Cl)c1	DRV1 agonist 92
COc1ccc(NC(=O)CSc2nnc(NC(=O)NC3CCCCC3)s2)cc1OC	p53null 39C kill 11µM, p53null 32C tox 13µM
COc1ccccc1Nc1nn2c(=O)c3ccc(C(=O)NCCC4=CCCCC4)cc3nc2s1	p53null 39C kill 4µM, p53null 32C tox inconclusive
Cn1ncnc1COc1nn2c(-c3cc(F)ccc3F)nnc2cc1C(C)(C)C	none (no result: p53null 39C kill, p53null 32C tox, DRV1 agonist)
COC(=O)CCC1(C)C(C(C)(C)O)C(O)CC2(C)Oc3c(C)c4c(c(OC)c3CC21)C(=O)OC4 (stereo unspecified)	none (no result: p53null 39C kill, p53null 32C tox, DRV1 agonist)
CN(C/C=C/c1ccccc1)Cc1cccc2ccccc12	DRV1 agonist 117 (no result: p53null 39C kill, p53null 32C tox)
CC(C)CS(=O)(=O)c1oc(-c2ccc(F)cc2)nc1S(=O)(=O)c1ccccc1	FH mod inconclusive, p53null 39C kill 3.2µM, p53null 32C tox inconclusive
Cc1ccc(C)c(Nc2nn3c(=O)c4ccc(C(=O)NCCc5ccccc5)cc4nc3s2)c1	DRV1 agonist 74
COc1c(C)cnc(Cn2cc(C#CCC(C)(C)O)c3c(Cl)nc(N)nc32)c1C	none (no result: p53null 39C kill, p53null 32C tox, DRV1 agonist)
COc1ccc(CCCc2nnc(SCC(=O)Nc3cccc(F)c3C)o2)cc1	p53null 39C kill inconclusive, DRV1 agonist 66
CCCCc1ccc(NS(=O)(=O)c2cc3c4c(c2)CC(=O)N4CCC3)cc1	FH mod inconclusive, DRV1 agonist 105
COc1cc(O)cc(O[C@@H]2O[C@H](CO)[C@@H](O[C@@H]3OC[C@](O)(CO)[C@H]3O)[C@H](O)[C@H]2O)c1OC	none (no result: p53null 39C kill, p53null 32C tox, DRV1 agonist)
Cc1ccc(SCC(=O)Nc2ccc3oc(-c4cccc(C)c4)nc3c2)cc1	FH mod inconclusive
CC1=C(c2ccc(C)c(C)c2)S(=O)(=O)N=C1N1CCC(C(=O)Nc2ccc(Cl)cc2)CC1	none
COc1cccc(C(=O)NCCc2sc(-c3cccc(C)c3)nc2C)c1	none
Cc1ccc(C(=O)Nc2ccc3oc(-c4ccccc4C)nc3c2)cc1	DRV1 agonist 75.9
Cc1cc(NC(=O)CCNS(=O)(=O)c2ccc3c(c2)CCCC(=O)N3)ccc1Br	DRV1 agonist 100
CCOC(=O)CSc1nc2ccc(NC(=O)COc3ccccc3)cc2s1	DRV1 agonist 61
Cc1c(Cl)cccc1Nc1nn2c(=O)c3ccc(C(=O)NCCC4=CCCCC4)cc3nc2s1	none
COc1ccc(CNC(=O)C2CCCN(c3nnc(C)c4c(C)n(-c5ccc(C)cc5)nc34)C2)cc1 (stereo unspecified)	none
Cc1ccc(NC(=O)CSc2nc3ccc(NC(=O)CCc4ccccc4)cc3s2)cc1	DRV1 agonist 66
CC[C@]1(O)C[C@H]2CN(CCC3C(=Nc4ccccc43)[C@@](C(=O)OC)(c3cc4c(cc3OC)N(C)[C@H]3[C@@](O)(C(N)=O)[C@H](O)[C@]5(CC)C=CCN6CC[C@]43[C@@H]65)C2)C1 (stereo partly specified)	none (no result: p53null 39C kill, p53null 32C tox, DRV1 agonist)
CC(C)c1nc(-c2ccc(NC(=O)Nc3cccc(C(F)(F)F)c3)c3ccccc23)c2c(N)nccn12	none (no result: p53null 39C kill, p53null 32C tox, DRV1 agonist)
CCc1ccc(CNC(=O)C2CCCN(c3nnc(C)c4c(C)n(-c5ccc(OC)cc5)nc34)C2)cc1 (stereo unspecified)	p53null 39C kill inconclusive, p53null 32C tox 25µM
C=CCn1c(C)cc(C(=O)COC(=O)[C@@H](NC(=O)c2ccccc2Cl)C(C)C)c1C	p53null 32C tox 11µM (no result: FH mod, p53null 39C kill, DRV1 agonist)
CCOC(=O)c1c(C)[nH]c(C)c1S(=O)(=O)NCC(=O)NCc1cccc(Br)c1	none
O=C(Cc1ccc(Cl)cc1)Nc1cnccc1C(=O)O	none (no result: p53null 39C kill, p53null 32C tox, DRV1 agonist)
O=C1N(Cc2ccccc2)c2ccccc2C1(O)c1c[nH]c2ccccc12 (stereo unspecified)	DRV1 agonist inconclusive
C=C[C@H]1C(O[C@@H]2O[C@H](CO)[C@@H](O)[C@H](O)[C@H]2O)OC=C2C(=O)N3CCc4c([nH]c5ccccc45)C3CC21 (stereo partly specified)	none (no result: p53null 39C kill, p53null 32C tox, DRV1 agonist)
CN(C)c1ccc(-c2nc(-c3ccccn3)no2)cc1[N+](=O)[O-]	DRV1 agonist 76
CCCc1nnc(NC(=O)c2nc(S(=O)(=O)Cc3ccc(C)cc3)ncc2Cl)s1	p53null 39C kill 10µM
Cc1ccc(CNc2ncnc3c2cnn3-c2ccc(Cl)cc2)cc1	none
COc1cc(S(=O)(=O)NCCc2c(C)[nH]c3ccccc23)c(C)cc1C	DRV1 agonist 78
COc1ccc(CCNC(=O)CSc2cn(CCNC(=O)c3ccccc3F)c3ccccc23)cc1OC	DRV1 agonist 80 (no result: p53null 39C kill, p53null 32C tox)
CC(C)c1cc2c(c(O)c1O)[C@@]13CCCC(C)(C)C1[C@@H](O)[C@@H]2OC3=O (stereo partly specified)	none (no result: p53null 39C kill, p53null 32C tox, DRV1 agonist)
COc1ccc(C(=O)Nc2ccc3oc(-c4cccc5c(Br)cccc45)nc3c2)cc1	none
Cc1ccc(Cl)cc1-n1ncc2c(NCCCc3ccccc3)ncnc21	FH mod inconclusive, DRV1 agonist 78
Cc1ccc(-c2nc3nc(C)cc(N4CCN(c5cccc(C)c5)C(C)C4)n3n2)cc1 (stereo unspecified)	FH mod inconclusive, p53null 39C kill 20µM
Cc1ccc(/C=C/c2nc3ccccc3n2S(=O)(=O)c2cccc(Cl)c2)cc1	p53null 39C kill 3.16µM, p53null 32C tox 3.16µM
